A selection: hits, their analogues and other compounds. The true share with any hit is near 3.1%.
OvCa metastasis – inhibitors of ovarian cancer cell adhesion and invasion in omental model; SKOV3ip1-GFP adhesion/invasion on 3D omental model, fluorescence; Potency, µM (doses to about 45.8 µM), inactives show top-dose activity change, negative = inhibition, actives largely listed as inhibitors; 46,000 tested, 0.1% active;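 also: potency is read from the fitted curve at half-maximal effect; plate controls were DMSO wells for no effect and tomatine positive control wells for full effect; nearly all actives have a fitted effect of over 65% in size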
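A 3D layer of primary human omental fibroblasts, mesothelial cells, fibronectin and collagen I, grown 48 hr, received SKOV3ip1-GFP cells in serum-free medium plus compounds at 0.36-46 umol/L. After 2 hr RT and 16 hr 37 C, fixed adherent GFP cells were counted; normalized to DMSO and tomatine.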
p53null 32C tox – kills p53 null cells at the permissive temperature. H1299-neo p53 null cells, ATP luminescence, 24 h, 32C. Potency, µM (doses to about 46.1 µM), for inactives: at the top dose activity change, negative = cytotoxicity, actives largely listed as cytotoxic. 55,000 tested, 0.62% active;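 also: potency is read from the fitted curve at half-maximal effect; 0% = DMSO only and -100% = full killing by 100 µM tamoxifen; nearly all actives have a fitted effect of over 55% in size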
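H1299-neo (p53-null) cells, 600/well, were pre-incubated overnight at 37C, then exposed to compounds at up to 46 uM for 24 hr at 32C. Viability was measured as ATP content by luminescence, and AC50 values came from Hill fits.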
PMP22 txn – modulators of PMP22 gene transcription in S16 Schwann cells; AID 1508649; Potency, µM (series often up to 57.5 µM), for the others: top-dose activity change, negative = inhibition, usual class: inhibitors; S16 Pmp22-F2sN Schwann cells, FLuc/NLuc coincidence luminescence, 24 h; 43,000 tested, 2% active; active = clear falling dose curves in both reporters; inconclusive = both reporters move, but less clearly or upward; inactive = either reporter flat; the % is the NLuc reporter signal; also: potency is read from the fitted curve at half-maximal effect; % is scaled to controls: 0 for no effect and ±100 for the full control effect
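Reporter cells (S16 Pmp22-F2sN, 500–1,000 per well) exposed to compounds for 24 h, 37C, 5% CO2; lysis with FLuc read after 10 min, then Stop&Glo and NLuc read after 10 min.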
pS6 MEF inh – mTORC1 pathway inhibition measured by phospho-rpS6 | AID 493208 | Potency, µM (series often up to 38.3 µM), for the others: at the top dose activity change, negative = inhibition, hits mostly inhibitors | Tsc2-/- p53-/- MEF, phospho-rpS6 immunofluorescence/PI, 24 h | 44,000 tested, 0.78% active;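 also: potency is read from the fitted curve at half-maximal effect; plate controls were DMSO for no effect and rapamycin for full effect; nearly all actives have a fitted effect of over 50% in size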
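Compounds act on Tsc2-/-, p53-/- fibroblasts carrying an empty vector for 24 h before fixation and dual staining for phospho-S6 and DNA (propidium iodide). Values are percentages of cells above a rapamycin-defined pS6/PI threshold.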
p53null 39C tox – selectivity test: cytotoxicity in p53 null cells, nonpermissive temperature; H1299 p53-null (neo) cells, 39C, ATPlite viability, 24 h; Potency, µM (highest dose often 46.1 µM), for the others: at the highest dose activity, negative = cell killing, actives largely listed as cytotoxic; 55,000 tested, 0.97% active;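 also: potency is read from the fitted curve at half-maximal effect; 0% = DMSO only and -100% = full killing by 100 µM tamoxifen; nearly all actives have a fitted effect of over 50% in size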
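Following overnight plating at 37C (600 cells/well), H1299-neo or H1299-p53A138V cells are dosed up to 46 uM. Incubation lasts 24 hr at 39C before ATP detection.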
S16 F2sN tox – cytotoxicity in S16 Pmp22-F2sN Schwann cells; S16 Pmp22-F2sN Schwann cells (luciferase reporters placed in the Pmp22 gene) viability, CellTiter-Glo, 24 h; Potency, µM (titrated, usually from 57.5 µM), for the others: at the top dose activity change, negative = cytotoxicity, actives largely listed as cytotoxic; 43,000 tested, 0.48% active; also: potency is read from the fitted curve at half-maximal effect; % is scaled to controls: 0 for no effect and ±100 for the full control effect; nearly all actives have a fitted effect of over 65% in size
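CellTiter-Glo counter-screen, qHTS, 1536-well. Cells: S16(c9) Pmp22-F2sN, 500-1,000/well in DMEM + 10% FBS. Cpd 23 nL pin transfer, 24 h, 37C/5% CO2. Read: luminescence, CCD imager.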
NLuc saturating – inhibits NanoLuc at saturating substrate, PMP22 counter-screen | shares compounds with PMP22 txn | Secreted NLuc enzyme (filtered S16 cell medium), Nano-Glo luminescence | Potency, µM (top dose mostly 57.5 µM), without a hit: at the top dose activity change, negative = inhibition, actives largely listed as inhibitors | 690 tested, 4% active; also: potency is read from the fitted curve at half-maximal effect; % is scaled to controls: 0 for no effect and ±100 for the full control effect
NLuc Km ctr – NanoLuc inhibition at Km substrate, PMP22 artifact check. 690 tested, 5% active. shares compounds with PMP22 txn. Potency, µM (highest dose often 57.5 µM), for the others: at the highest dose activity change, negative = inhibition, usual class: inhibitors. AID 1508639. secreted NLuc enzyme, coelenterazine luminescence, Km conditions; also: potency is read from the fitted curve at half-maximal effect; % is scaled to controls: 0 for no effect and ±100 for the full control effect
FLuc ctr PMP22 – firefly luciferase enzyme inhibition artifact for PMP22 screen. AID 1508640. 690 tested, under 10 active. purified P. pyralis FLuc, luminescence, 10 min. Potency, µM (highest dose often 57.5 µM), without a hit: top-dose activity, negative = inhibition, usual class: inhibitors. shares compounds with PMP22 txn; also: % of control where 0% means no effect
Target sequence (P08659 whole entry, looked up): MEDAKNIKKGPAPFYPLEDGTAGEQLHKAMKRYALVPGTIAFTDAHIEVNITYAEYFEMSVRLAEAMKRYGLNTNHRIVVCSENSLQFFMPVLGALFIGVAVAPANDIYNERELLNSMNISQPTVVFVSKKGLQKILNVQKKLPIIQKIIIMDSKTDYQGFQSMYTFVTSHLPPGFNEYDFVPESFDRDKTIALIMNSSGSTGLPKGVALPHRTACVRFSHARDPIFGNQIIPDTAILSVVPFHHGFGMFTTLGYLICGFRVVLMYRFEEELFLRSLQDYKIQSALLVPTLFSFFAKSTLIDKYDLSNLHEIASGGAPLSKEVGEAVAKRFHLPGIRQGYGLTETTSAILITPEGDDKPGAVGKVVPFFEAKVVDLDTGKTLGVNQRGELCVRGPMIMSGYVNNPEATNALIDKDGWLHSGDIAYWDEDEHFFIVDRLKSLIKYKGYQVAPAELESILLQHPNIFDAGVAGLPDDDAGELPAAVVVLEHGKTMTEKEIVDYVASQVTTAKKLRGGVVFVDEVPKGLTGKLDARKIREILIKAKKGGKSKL
S16 viab conf – S16 Schwann cell cytotoxicity, confirmatory; shares compounds with PMP22 txn; S16 Schwann cells viability, CellTiter-Glo ATP luminescence, 24 h; Potency, µM (doses to about 57.5 µM), for the others: at the top dose activity change, negative = viability loss, hits mostly cytotoxic; 690 tested, 7% active; also: potency is read from the fitted curve at half-maximal effect; % is scaled to controls: 0 for no effect and ±100 for the full control effect
PMP22 txn cnf – confirmation of modulators of PMP22 gene transcription in S16 cells. AID 1508646. Potency, µM (doses to about 57.5 µM), for the others: at the highest dose activity change, negative = inhibition, most hits filed as inhibitors. S16 Schwann cells Pmp22-F2sN, dual luciferase, 24 h. 690 tested, 22% active. shares compounds with PMP22 txn; active = clear falling dose curves in both reporters; inconclusive = both reporters move, but less clearly or upward; inactive = either reporter flat; the % is the FLuc reporter signal; also: potency is read from the fitted curve at half-maximal effect
Starred values were filed as active, the others as inactive; i = inactive; ? = inconclusive; . = no result given. Unless noted, calls follow the shape of the dose curve; as a rule, active = well fitted curve in the direction sought with a large enough effect; inconclusive = small, poorly fitted or top-dose-only effect, or another doubt; inactive = no such curve, though single readings can be large; an effect the other way counts as inactive or inconclusive.

SMILES	OvCa metastasis	p53null 32C tox	PMP22 txn	pS6 MEF inh	p53null 39C tox	S16 F2sN tox	NLuc saturating	NLuc Km ctr	FLuc ctr PMP22	S16 viab conf	PMP22 txn cnf
O=C(NCCCc1nc2ccccc2n1Cc1ccc(Cl)cc1Cl)c1ccco1	i	1%	.	-2%	0%	.	.	.	.	.	.
O=C(O)CCSc1nnc(-c2ccc(Cl)cc2Cl)o1	2%	?	?	2%	?	-3%	.	.	.	.	.
CCC=CC[C@H]1C(=O)CC[C@@H]1CC(=O)OC	1%	.	.	.	.	.	.	.	.	.	.
COc1c(Cl)cc(C(=O)Nc2cccc(-c3nc4ccccc4[nH]3)c2)cc1Cl	?	?	?	5%	?	6%	.	.	.	.	.
Cc1ccc(-n2c(=O)c3ccc(C(=O)NCc4ccccc4Cl)cc3n(Cc3ccccc3F)c2=O)cc1	-9%	5%	0%	-1%	-3%	-4%	.	.	.	.	.
Cc1ccc(CNC(=O)CSc2c3c(nc4ccc(Cl)cc24)CCCC3)cc1	i	2%	10µM*	-11%	-12%	1%	-13%	?	-5%	5%	-17%
CCC(=O)NC[C@H](Cc1ccc(OCCc2nc(-c3ccccc3)oc2C)cc1)NC(C)=CC(=O)c1ccc(C(F)(F)F)cc1	-14%	.	.	.	.	.	.	.	.	.	.
COc1cc(-c2nn(C3CCC(N4CCN(C(C)=O)CC4)CC3)c3ncnc(N)c23)ccc1NC(=O)c1cc2ccccc2n1C (stereo unspecified)	1%	.	.	.	.	.	.	.	.	.	.
O=C(NCc1cccc(Cl)c1)c1cc2c(s1)-c1ccccc1SC2	-2%	21%	-23%	-3%	-20%	-8%	.	.	.	.	.
Cc1ccc(C)c(N2CCN(CCCNC(=O)c3ccc4nc(C(C)C)oc4c3)CC2)c1	2%	4%	11µM*	-6%	-13%	?	?	?	4%	?	?
COc1ccc(Nc2ncc(C(=O)N3CCN(c4cccc(Cl)c4)CC3)c3ccccc23)cc1	6%	27%	14µM*	-18%	7%	-16%	?	1%	6%	-11%	?
CCOC(=O)c1ccccc1NC(=O)Cn1c(=O)n(Cc2ccccc2)c(=O)c2c(C)c(C)sc21	-1%	7%	18µM*	?	12%	-7%	-10%	-4%	10%	6%	18%
CC1CCCN(S(=O)(=O)c2ccc(N3CCCCS3(=O)=O)cc2)C1 (stereo unspecified)	8%	-3%	?	0%	-10%	-4%	-4%	1%	-2%	8%	17%
Cc1cc(C)cc(NC(=O)c2cccc3c2C(=O)N(C2CCCCC2)C3)c1	i	-2%	1%	-6%	-2%	17%	.	.	.	.	.
C[C@@H](O)[C@H]1C(=O)N2C(C(=O)OCOC(=O)C(C)(C)C)=C(SC3CN(C4=NCCS4)C3)[C@H](C)[C@H]12	-9%	.	.	.	.	.	.	.	.	.	.
Cc1ccc(/C=C/c2onc(C)c2S(=O)(=O)N2CCC(C(=O)NCC(C)c3ccccc3)CC2)cc1 (stereo unspecified)	i	-2%	13µM*	2%	8%	27%	-3%	-1%	7%	2%	?
Cc1ccccc1NC(=O)c1ccc(F)c(S(=O)(=O)N(C)C2CCCCC2)c1	-5%	5%	5µM*	0%	-2%	-14%	-17%	?	3%	-5%	-27%
CCOC(=O)C1CCN(C(=O)C2CCN(c3nnc(C)c4c(C)n(-c5ccccc5)nc34)CC2)CC1	i	19%	14µM*	-5%	-4%	18%	-10%	0%	3%	2%	-22%
Cc1ccccc1NC(=O)Cn1c(=O)n(Cc2ccc3c(c2)OCO3)c(=O)c2ccc(C(=O)NC3CCCCC3)cc21	-1%	11%	11µM*	4%	-1%	?	-3%	2%	7%	24µM*	15µM*
CCN(c1ccccc1)S(=O)(=O)c1ccc2[nH]cc(C(=O)NCc3ccc(C)cc3)c(=O)c2c1	-7%	0%	13µM*	-5%	28%	0%	-8%	-2%	5%	-9%	-11%
COc1ccc(S(=O)(=O)NCC(c2cccs2)S(=O)(=O)c2ccccc2)cc1OC (stereo unspecified)	i	2%	?	-1%	9%	?	.	.	.	.	.
CC1(C)[C@H]2CC[C@]3(C)[C@@H](C(=O)C=C4[C@@H]5C[C@@](C)(C(=O)O)CC[C@]5(C)CC[C@]43C)[C@@]2(C)CC[C@@H]1O	18%	.	.	.	.	.	.	.	.	.	.
O=C(CCc1nnc2n(Cc3ccccc3Cl)c(=O)c3ccccc3n12)Nc1ccccc1	i	-1%	13µM*	0%	6%	7%	-7%	1%	-5%	-48%	?
CCCC1=Nc2cc(C(=O)NC3CCCC3)ccc2Sc2ccc(C)cc21	-8%	24%	3.7µM*	-10%	?	2%	-8%	-1%	9%	-2%	4.4µM*

Screening results from PubChem.
